The values that follow come from PubChem BioAssay.

Records with an inconclusive call do not appear. Activity calls are given as the source filed them.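 How the source made its calls, unless noted: active means response below a set limit, under 55% cells CD8-positive and vesicle-bound, and CD8 cells' 90th-percentile brightness under 279; inactive means the rest.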 Peptide text beside a SMILES is read from it. * marks the point of attachment. Boc = CC(C)(C)OC(=O)*; OBn = c1ccc(CO*)cc1

The nature of experiment [1]: rapamycin-like changes in RPL19A-GFP expression – cell-based, S. cerevisiae, multiplex flow cytometry, primary screen (AID 1862; in the data active means percent of DMSO control GFP below about 86%;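 further: lower values mimic rapamycin by blocking the RPL19A rise seen in DMSO cells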). The note with it: S. cerevisiae RPL19A-GFP strain, flow cytometry fluorescence, 3 h; at 10 µM; stronger effect = lower value. (A flow cytometer gives signals particle by particle.)
A short description of experiment [2]: TOR pathway GLN3 branch reporter MEP2-GFP changes – S. cerevisiae, multiplex flow cytometry, primary screen (AID 1867;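 active means GFP response, as percent of the DMSO control, above the screen-wide mean plus 3 SD, about 139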;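 further: median GFP channel fluorescence of barcode-gated MEP2-GFP cells measured by flow cytometry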). The conditions noted are these: S. cerevisiae MEP2-GFP strain, 3 h, at 10 µM, stronger effect = higher value, 100% means same as DMSO wells.
Experiment [3] can be described thus: TOR pathway RTG branch CIT2 reporter changes – S. cerevisiae, GFP fusion, multiplex flow cytometry, primary screen (AID 1870;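 active means percent response above a set limit, the screen-wide mean plus 3 SD, cut at about 130% in these data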;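 further: barcoded CIT2-GFP strain pooled with four other GFP strains with rapamycin as positive control; median GFP fluorescence per well over plate mean of DMSO wells so 100% = DMSO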). The note with it: S. cerevisiae CIT2-GFP expression, 3 h, at 10 µM, stronger effect = higher value.
Experiment [4] can be described thus: TOR pathway LAP4-GFP level changes – S. cerevisiae, multiplex flow cytometry, primary screen (AID 1873;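 active means GFP signal, as percent of the solvent control, above the screen mean plus 3 SD, about 149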). The conditions noted are these: S. cerevisiae LAP4-GFP expression, 3 h, at 10 µM, stronger effect = higher value.
Experiment [5] can be described thus: yeast AGP1-GFP level changes, GLN3 branch – cell-based, multiplex flow cytometry, S. cerevisiae, primary screen (AID 1887;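 active means GFP signal above the screen-wide mean plus 3 SD, that is over about 124.5% of the solvent control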;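 further: AGP1-GFP fusion strain of S. cerevisiae within a five-strain barcoded multiplex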). The note with it: 3 h, at 10 µM, stronger effect = higher value.
A short description of experiment [6]: reduced mouse 2C T cell binding to pMHC/ICAM-1 vesicles – MLPCN validation set, flow cytometry, LFA-1/ICAM-1 modulator project, pilot screen (AID 2523).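 On vesicle binding response: mean PE anti-B7-1 fluorescence of CD8+ cells relative to row control; 100% = QL9-loaded vesicles with DMSO vehicle in the same plate row.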 The note with it: 2C mouse CD8+ T cells, at 7 µM, stronger effect = lower value; double positive events: measured here: CD8+/vesicle+ event percentage.
Experiment [7] deals with Integrin beta-1 (Homo sapiens) + Integrin alpha-4 (Homo sapiens) (UniProt P13612+P05556). Put plainly: alpha4beta1 integrin LIBS antibody binding reduction – U937 cells, HUTS-21 mAb, flow cytometry, validation set, VLA-4 allosteric modulator project, pilot screen (AID 2674;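 active means inhibition above 50%, about 3 SD of the validation set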;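 further: antibody binding induced by the VLA-4 ligand LDV present at three times its Kd; 0% = LDV ligand with antibody and no compound and 100% = antibody without LDV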). The note with it: HUTS-21 LIBS mAb binding, at 6.7 µM, stronger effect = higher value, binding induced by LDV ligand.

Experiment [8] in a line: calorie-restriction mimetic ROS inhibitors, yeast – validation compound set, pilot screen (AID 2706;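 active means superoxide response below 65% of plate, a cut near 3 SD across the whole screen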;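 further: yeast exposed to compound for one week at 30 degrees C before staining; 100% = mean of all compound wells on the same plate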). The conditions noted are these: S. cerevisiae aging, superoxide DHE fluorescence; at 10 µM, stronger effect = lower value.
Experiment [9] addresses Beta-adrenergic receptor kinase 1 (Homo sapiens) (UniProt P25098). The experiment is described as follows: GRK2 binders displacing RNA aptamer, biochemical, validation, human GRK2, bead flow cytometry (AID 488806;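 active means aptamer binding inhibition above 30%, about 3 SD of noise from non-fluorescent compounds; inactive means inhibition at or below 30%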). The note with it: bead-bound GRK2, FAM-aptamer displacement, at 10 µM, stronger effect = higher value.
Experiment [10] concerns the target AP-2 complex subunit beta (Homo sapiens) (UniProt P63010). Put plainly: beta-arrestin/AP2 interaction blockers – biochemical, validation set, GST-AP2 beads, flow cytometry, pilot screen (AID 504541;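 active means inhibition above 54%, about 3 SD of non-fluorescent compounds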;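 further: AP2 carries R879A mutation and is captured from E. coli lysate; bead-bound FITC arrestin peptide fluorescence measuring arrestin peptide binding to AP2; 0% = DMSO wells and 100% = excess unlabeled arrestin peptide control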). The conditions noted are these: FITC arrestin peptide, at 10 µM, stronger effect = higher value, AP2 beta2 appendage fragment, R879A mutant.
Experiment [11] is described as follows: cytosolic pH regulators acting via V-ATPase – S. cerevisiae, pHLuorin, HTS validation (AID 504600; in the data active means response above about 15%;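 further: plate controls were DMSO for no effect and reference compound for full effect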). The note with it: V-ATPase proton transport, at 10 µM, stronger effect = higher value.
Experiment [12] relates to anti-desmoglein-3 scFv antibody binding to human DSG3. The experiment is described as follows: blockers of pathogenic pemphigus antibody–desmoglein-3 binding – biochemical, validation compound set, bead-based, flow cytometry, pilot screen (AID 588368;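 active means binding below the plate cutoff, the plate median minus 3 SD, with a reading above zero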;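 further: signal is the median channel fluorescence of bead-bound GFP antibody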). The conditions noted are these: Protein G beads, DSG3-Fc, scFv-GFP binding, at 10 µM, stronger effect = lower value.
A short description of experiment [13]: Nile Red efflux blockade in pump-expressing yeast – validation compound set, multiplex, phenotypic, pilot screen (AID 588506;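 active means efflux inhibition above 0.42, the validation set average plus 4 SD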;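 further: Nile Red retained in cells so higher fluorescence means more efflux inhibition; 0 = negative control wells and 1 = enniatin B 25 µM full block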). The note with it: S. cerevisiae pump-expressing triplex, Nile Red efflux flow cytometry; at 10 µM; stronger effect = higher value; the pumps come from Candida albicans.
The target of experiment [14] is ATP-binding cassette sub-family B member 6 (Homo sapiens) (UniProt Q9NP58). Put plainly: blockers of ABCB6-driven porphyrin uptake – K562-ABCB6 cells, flow cytometry, validation set, pilot screen (AID 588550;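 active means inhibition above the screen-wide mean plus 3 SD, about 51%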;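 further: 0% = DMSO wells and 100% = benzethonium chloride 70 µM positive control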). The note with it: K562-ABCB6 porphyrin accumulation, 1 h, at 10 µM, stronger effect = higher value.
Experiment [15] can be described thus: AML differentiation inducers, ER-HoxA9 marrow cells – cell-based, GFP/MAC1 double positive, flow cytometry, validation set, primary screen (AID 588685;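 active means differentiation response of at least 50%, scaled between solvent and reference control, from cells with both markers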;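 further: compound exposure lasts four days before antibody staining and flow analysis; 0% = DMSO wells and 100% = 5 µM fulvestrant positive control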). The conditions noted are these: stronger effect = higher value, normalized: vehicle 0, fulvestrant 100.
Experiment [16] has as its target Beta-2 adrenergic receptor (Homo sapiens) (UniProt P07550). Put plainly: agonist-induced loss of surface beta2AR – cell-based, FAP fluorogen, flow cytometry, validation set, pilot screen (AID 504459;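 active means percent response above 42, roughly 3 SD of non-fluorescent test compounds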;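 further: agonist-driven loss of surface beta2AR via internalization measured by FAP dye flow cytometry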). The note with it: Am2.2-beta2AR cells, at 10 µM, stronger effect = higher value.

Sequence of Integrin beta-1 (Homo sapiens) + Integrin alpha-4 (Homo sapiens) (P05556 whole entry, looked up): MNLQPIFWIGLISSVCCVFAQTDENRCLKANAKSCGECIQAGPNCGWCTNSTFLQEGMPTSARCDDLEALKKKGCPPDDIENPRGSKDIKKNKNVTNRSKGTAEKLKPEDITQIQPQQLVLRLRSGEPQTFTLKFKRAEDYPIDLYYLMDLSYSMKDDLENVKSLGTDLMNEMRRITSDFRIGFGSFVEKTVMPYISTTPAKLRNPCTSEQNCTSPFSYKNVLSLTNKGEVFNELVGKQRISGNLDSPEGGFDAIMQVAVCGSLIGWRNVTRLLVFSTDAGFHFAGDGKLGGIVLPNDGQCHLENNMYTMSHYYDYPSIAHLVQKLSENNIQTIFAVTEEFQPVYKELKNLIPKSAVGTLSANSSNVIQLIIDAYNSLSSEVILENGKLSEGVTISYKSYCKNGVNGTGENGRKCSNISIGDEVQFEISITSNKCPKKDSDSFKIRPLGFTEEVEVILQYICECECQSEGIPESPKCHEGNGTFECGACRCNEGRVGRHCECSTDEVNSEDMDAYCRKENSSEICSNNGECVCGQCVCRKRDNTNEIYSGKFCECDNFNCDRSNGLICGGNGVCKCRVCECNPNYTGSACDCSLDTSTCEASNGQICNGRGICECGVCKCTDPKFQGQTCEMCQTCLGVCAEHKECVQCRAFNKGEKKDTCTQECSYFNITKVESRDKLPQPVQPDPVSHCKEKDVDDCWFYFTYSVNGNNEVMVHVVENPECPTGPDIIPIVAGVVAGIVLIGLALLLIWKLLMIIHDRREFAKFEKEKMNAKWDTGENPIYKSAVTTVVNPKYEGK
Sequence of Integrin beta-1 (Homo sapiens) + Integrin alpha-4 (Homo sapiens) (P13612 whole entry, looked up): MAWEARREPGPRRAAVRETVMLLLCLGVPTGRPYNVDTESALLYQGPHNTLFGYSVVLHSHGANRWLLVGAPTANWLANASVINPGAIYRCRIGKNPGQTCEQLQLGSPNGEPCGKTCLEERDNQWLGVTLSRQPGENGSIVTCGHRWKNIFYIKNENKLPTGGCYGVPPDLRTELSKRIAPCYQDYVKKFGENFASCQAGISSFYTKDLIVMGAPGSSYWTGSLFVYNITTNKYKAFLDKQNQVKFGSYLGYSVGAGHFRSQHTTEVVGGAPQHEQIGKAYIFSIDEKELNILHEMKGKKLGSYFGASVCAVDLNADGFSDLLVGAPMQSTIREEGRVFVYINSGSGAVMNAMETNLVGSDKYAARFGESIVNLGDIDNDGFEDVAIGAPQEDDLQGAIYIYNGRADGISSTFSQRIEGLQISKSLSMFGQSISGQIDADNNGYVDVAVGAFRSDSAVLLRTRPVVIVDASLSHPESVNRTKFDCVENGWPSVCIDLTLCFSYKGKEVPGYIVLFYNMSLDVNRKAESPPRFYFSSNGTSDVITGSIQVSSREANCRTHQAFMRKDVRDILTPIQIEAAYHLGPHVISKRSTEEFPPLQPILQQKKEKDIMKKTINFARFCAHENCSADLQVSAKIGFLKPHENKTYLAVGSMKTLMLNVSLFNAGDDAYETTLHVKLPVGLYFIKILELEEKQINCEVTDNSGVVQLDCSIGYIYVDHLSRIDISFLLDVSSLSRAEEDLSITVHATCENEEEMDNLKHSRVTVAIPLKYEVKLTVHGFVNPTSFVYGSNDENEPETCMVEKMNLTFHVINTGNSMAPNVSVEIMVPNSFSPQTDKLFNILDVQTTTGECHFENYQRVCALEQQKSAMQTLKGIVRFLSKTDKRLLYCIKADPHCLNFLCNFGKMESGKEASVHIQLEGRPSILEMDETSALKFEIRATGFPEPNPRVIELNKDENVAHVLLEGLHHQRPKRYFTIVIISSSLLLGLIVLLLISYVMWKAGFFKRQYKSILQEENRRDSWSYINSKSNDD
Sequence of AP-2 complex subunit beta (Homo sapiens) (P63010 whole entry, looked up, the tested form may be a part, one chain of several): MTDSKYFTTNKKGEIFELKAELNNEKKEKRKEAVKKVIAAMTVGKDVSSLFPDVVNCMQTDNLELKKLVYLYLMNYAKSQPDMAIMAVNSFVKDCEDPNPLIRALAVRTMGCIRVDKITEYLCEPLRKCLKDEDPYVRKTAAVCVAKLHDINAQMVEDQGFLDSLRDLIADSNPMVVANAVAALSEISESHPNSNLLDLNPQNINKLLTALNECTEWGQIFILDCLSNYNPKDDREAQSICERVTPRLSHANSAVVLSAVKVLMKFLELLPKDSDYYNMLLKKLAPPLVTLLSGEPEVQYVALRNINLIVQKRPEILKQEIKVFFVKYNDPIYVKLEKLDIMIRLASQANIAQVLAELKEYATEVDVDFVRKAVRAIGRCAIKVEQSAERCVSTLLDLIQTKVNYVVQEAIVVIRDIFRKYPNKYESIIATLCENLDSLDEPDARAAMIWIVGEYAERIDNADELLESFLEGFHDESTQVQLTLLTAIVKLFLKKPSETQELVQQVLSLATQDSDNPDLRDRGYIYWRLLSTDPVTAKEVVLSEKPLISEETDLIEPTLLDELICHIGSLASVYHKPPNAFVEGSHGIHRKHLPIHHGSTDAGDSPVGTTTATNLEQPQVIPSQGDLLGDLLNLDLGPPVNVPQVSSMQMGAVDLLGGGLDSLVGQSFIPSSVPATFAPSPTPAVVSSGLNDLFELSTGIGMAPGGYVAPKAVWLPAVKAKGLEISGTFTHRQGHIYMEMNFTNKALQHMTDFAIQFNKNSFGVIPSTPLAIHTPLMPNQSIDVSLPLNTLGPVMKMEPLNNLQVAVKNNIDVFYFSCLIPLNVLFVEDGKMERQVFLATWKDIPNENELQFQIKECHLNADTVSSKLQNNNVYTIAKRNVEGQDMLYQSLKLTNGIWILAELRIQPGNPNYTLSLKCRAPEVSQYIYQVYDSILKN
Sequence of Beta-adrenergic receptor kinase 1 (Homo sapiens) (P25098 whole entry, looked up): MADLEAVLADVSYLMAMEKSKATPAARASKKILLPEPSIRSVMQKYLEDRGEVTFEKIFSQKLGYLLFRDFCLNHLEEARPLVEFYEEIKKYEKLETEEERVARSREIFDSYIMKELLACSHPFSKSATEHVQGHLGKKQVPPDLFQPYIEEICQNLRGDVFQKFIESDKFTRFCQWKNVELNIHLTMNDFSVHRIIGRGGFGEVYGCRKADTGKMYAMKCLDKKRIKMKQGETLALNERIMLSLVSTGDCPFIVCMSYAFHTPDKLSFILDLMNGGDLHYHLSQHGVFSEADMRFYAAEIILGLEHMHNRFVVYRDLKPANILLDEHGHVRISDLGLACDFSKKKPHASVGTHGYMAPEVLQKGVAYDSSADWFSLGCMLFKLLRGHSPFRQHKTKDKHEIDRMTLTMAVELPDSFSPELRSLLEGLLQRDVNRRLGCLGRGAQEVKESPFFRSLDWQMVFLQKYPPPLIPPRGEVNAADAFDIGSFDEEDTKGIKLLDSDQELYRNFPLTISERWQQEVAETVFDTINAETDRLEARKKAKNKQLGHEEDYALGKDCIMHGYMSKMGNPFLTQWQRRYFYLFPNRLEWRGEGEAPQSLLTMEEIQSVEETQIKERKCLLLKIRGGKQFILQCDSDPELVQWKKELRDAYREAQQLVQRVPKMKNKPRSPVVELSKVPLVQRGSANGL
Sequence of ATP-binding cassette sub-family B member 6 (Homo sapiens) (Q9NP58 whole entry, looked up): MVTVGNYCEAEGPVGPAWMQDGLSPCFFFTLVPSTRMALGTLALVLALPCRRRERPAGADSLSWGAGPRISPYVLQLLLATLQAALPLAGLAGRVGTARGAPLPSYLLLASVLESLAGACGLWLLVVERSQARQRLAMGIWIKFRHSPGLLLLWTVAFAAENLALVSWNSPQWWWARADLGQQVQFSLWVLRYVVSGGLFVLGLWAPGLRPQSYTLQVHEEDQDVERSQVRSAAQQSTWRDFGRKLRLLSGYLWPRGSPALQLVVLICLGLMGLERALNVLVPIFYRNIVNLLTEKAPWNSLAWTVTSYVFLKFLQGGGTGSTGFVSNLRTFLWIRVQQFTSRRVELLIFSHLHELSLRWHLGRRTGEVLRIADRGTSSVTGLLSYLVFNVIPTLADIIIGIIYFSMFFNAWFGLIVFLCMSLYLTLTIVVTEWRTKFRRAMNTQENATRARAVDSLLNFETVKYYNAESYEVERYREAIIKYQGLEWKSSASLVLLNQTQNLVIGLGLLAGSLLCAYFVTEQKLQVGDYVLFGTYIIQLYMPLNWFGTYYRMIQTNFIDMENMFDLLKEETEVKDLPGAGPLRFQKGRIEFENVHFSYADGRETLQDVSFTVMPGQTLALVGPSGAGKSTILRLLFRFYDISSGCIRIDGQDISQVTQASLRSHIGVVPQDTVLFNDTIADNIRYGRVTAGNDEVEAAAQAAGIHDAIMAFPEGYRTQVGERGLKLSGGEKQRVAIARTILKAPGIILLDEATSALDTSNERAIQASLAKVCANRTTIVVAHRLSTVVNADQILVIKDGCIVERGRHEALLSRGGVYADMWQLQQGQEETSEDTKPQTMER
Sequence of Beta-2 adrenergic receptor (Homo sapiens) (P07550 whole entry, looked up): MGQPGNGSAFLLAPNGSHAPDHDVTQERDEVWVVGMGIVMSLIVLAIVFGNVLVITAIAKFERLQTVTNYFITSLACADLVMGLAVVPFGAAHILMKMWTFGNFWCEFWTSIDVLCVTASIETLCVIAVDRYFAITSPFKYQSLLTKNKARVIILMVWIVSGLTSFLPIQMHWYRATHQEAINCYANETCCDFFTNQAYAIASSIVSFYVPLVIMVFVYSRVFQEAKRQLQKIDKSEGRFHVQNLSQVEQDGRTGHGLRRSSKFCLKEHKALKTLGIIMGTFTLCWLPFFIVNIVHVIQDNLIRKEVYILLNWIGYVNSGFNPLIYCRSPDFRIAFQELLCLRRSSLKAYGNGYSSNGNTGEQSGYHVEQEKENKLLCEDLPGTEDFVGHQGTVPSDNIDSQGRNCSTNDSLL

A word on the inhibition: it is the change of the read-out against control, counted positive when it falls. As to `O=C(/C=C/c1ccco1)N1CCN(c2ccccc2)CC1`, the percent of DMSO control GFP in experiment [1] was 103% (inactive). The figures for the GFP response vs DMSO in [2] and in experiment [4] were 90.8% (inactive) and 86.3% (inactive), respectively. Also, the percent response of DMSO control in experiment [3] was 107% (inactive). Also, the GFP response, % of DMSO in experiment [5] was 92.7% (inactive). Further, the double positive events in [6] worked out at 56.2%. Also, in experiment [6], the vesicle binding response is 210% (inactive). Further, the values for the inhibition in experiment [7], in [10] and in experiment [14] were 8.15% (inactive), 6.32% (inactive) and 5% (inactive), respectively. In experiment [8], the superoxide response (% of plate) was 89% (inactive). For the same molecule, in [9], the aptamer binding inhibition was 1% (inactive). The response in experiment [11] was 5.81% (inactive). Also, the binding (% of control) in experiment [12] was 101% (inactive). Further, the efflux inhibition (fraction of control) in experiment [13] was -0.09 (inactive). The differentiation response in experiment [15] is -19.6% (inactive).
Take `C#CCN1C(=O)C(O)(CC(=O)c2ccc(OC)c(OC)c2)c2ccccc21` (stereo not given): the percent of DMSO control GFP in experiment [1] is 102% (inactive). Besides, the GFP response vs DMSO in experiment [2] was 103% (inactive); in experiment [4], 98% (inactive). The percent response of DMSO control in experiment [3] was 93.1% (inactive). Moreover, the GFP response, % of DMSO in experiment [5] was 97.6% (inactive). In addition, in experiment [6], the double positive events was 64.1%. The vesicle binding response in experiment [6] was 315% (inactive). Also, the inhibition in experiment [7] is 11% (inactive); in experiment [10], -2.48% (inactive); in experiment [14], -4% (inactive). In addition, in [9], the aptamer binding inhibition was 1% (inactive). Besides, the figures for the response in experiment [16] and in experiment [11] were -2.19% (inactive) and -1.43% (inactive), respectively. In addition, the binding (% of control) in experiment [12] is 104% (inactive). For the same molecule, the efflux inhibition (fraction of control) in [13] is 0.11 (inactive). The differentiation response in [15] was 12.9% (inactive).
With `O=C1CCCN1CCCn1cnc2c([nH]c3ccc(F)cc32)c1=O`, the percent of DMSO control GFP in experiment [1] was 105% (inactive). Further, the GFP response vs DMSO in experiment [2] was 104% (inactive); in [4], 89.3% (inactive). Also, in [3], the percent response of DMSO control was 101% (inactive). Moreover, in experiment [5], the GFP response, % of DMSO is 101% (inactive). The molecule also yielded a double positive events in experiment [6] of 57.6%. Further, the vesicle binding response in [6] is 124% (inactive). Moreover, the inhibition in experiment [7] was 10.9% (inactive); in [10] it was -10.6% (inactive); in [14], 10% (inactive). For the same molecule, in experiment [8], the superoxide response (% of plate) was 114% (inactive). Also, the aptamer binding inhibition in experiment [9] is -1% (inactive). Moreover, the response in experiment [11] was 1.63% (inactive). The binding (% of control) in [12] was 100% (inactive). For the same molecule, the efflux inhibition (fraction of control) in [13] is -0.28 (inactive). Also, the differentiation response in [15] was -27.6% (inactive).
Take `CC(C)CC(NC(=O)C(NC(=O)OC(C)(C)C)C(C)C)C(=O)NC(CCC(=O)OCc1ccccc1)C(N)=O` (stereo not drawn) (Boc-Val-Leu-Glu(OBn)-NH2; configuration not given here): the percent of DMSO control GFP in [1] was 99.6% (inactive). Moreover, the GFP response vs DMSO in experiment [2] is 98.9% (inactive); in [4] it was 84.3% (inactive). The percent response of DMSO control in [3] was 95.9% (inactive). For the same molecule, in experiment [5], the GFP response, % of DMSO was 93.1% (inactive). Also, the double positive events in [6] came out at 65%. Moreover, in [6], the vesicle binding response is 186% (inactive). In addition, the inhibition in [7] is 3.49% (inactive); in [10] it was 2.78% (inactive); in experiment [14], 11% (inactive). Besides, in experiment [8], the superoxide response (% of plate) is 94.3% (inactive). In addition, in experiment [9], the aptamer binding inhibition was 0% (inactive). Further, in experiment [11], the response is -7.35% (inactive). Moreover, in experiment [12], the binding (% of control) was 101% (inactive). The efflux inhibition (fraction of control) in experiment [13] is 0.41 (inactive). Besides, in experiment [15], the differentiation response is 22.4% (inactive).
`CC(C)(C)[C@]1(O)CCN2C[C@H]3c4ccccc4CCc4cccc(c43)[C@@H]2C1`: the percent of DMSO control GFP in experiment [1] was 106% (inactive). In addition, the GFP response vs DMSO in [2] was 97.9% (inactive); in experiment [4], 102% (inactive). Moreover, the percent response of DMSO control in [3] was 112% (inactive). For the same molecule, the GFP response, % of DMSO in [5] is 107% (inactive). For the same molecule, the double positive events in [6] turned out to be 35.9%. Further, in [6], the vesicle binding response was 134% (inactive). Further, the inhibition in experiment [7] is -20.8% (inactive); in [10] it was -19.5% (inactive); in experiment [14], 6% (inactive). In experiment [8], the superoxide response (% of plate) was 95.1% (inactive). In addition, the aptamer binding inhibition in [9] is -4% (inactive). The response in [11] was 1.63% (inactive). In addition, the binding (% of control) in experiment [12] was 106% (inactive). The efflux inhibition (fraction of control) in experiment [13] was -0.2 (inactive). Also, in experiment [15], the differentiation response is 20.8% (inactive).
